Among the data in PubChem BioAssay AID1851 (National Center for Advancing Translational Sciences (NCATS), 2009) are AC50 and activity, negative = inhibition values, retold here.

In all, about 16,000 compounds went through this assay and about 5,700 (36%) were called active. Another 24% or so got no clear call; they are omitted. The list shows a part of the results. A number with no mark means an inactive call. Calls follow the shape of the dose curve; as a rule, active = well fitted curve in the direction sought with a large enough effect; inconclusive = small, poorly fitted or top-dose-only effect, or effect the other way; inactive = no such curve, though single readings can be large or run the other way.
% is scaled to controls: 0 for no effect and ±100 for the full control effect.

Cytochrome P450 1A2 (Homo sapiens), sequence (P05177 whole entry, looked up): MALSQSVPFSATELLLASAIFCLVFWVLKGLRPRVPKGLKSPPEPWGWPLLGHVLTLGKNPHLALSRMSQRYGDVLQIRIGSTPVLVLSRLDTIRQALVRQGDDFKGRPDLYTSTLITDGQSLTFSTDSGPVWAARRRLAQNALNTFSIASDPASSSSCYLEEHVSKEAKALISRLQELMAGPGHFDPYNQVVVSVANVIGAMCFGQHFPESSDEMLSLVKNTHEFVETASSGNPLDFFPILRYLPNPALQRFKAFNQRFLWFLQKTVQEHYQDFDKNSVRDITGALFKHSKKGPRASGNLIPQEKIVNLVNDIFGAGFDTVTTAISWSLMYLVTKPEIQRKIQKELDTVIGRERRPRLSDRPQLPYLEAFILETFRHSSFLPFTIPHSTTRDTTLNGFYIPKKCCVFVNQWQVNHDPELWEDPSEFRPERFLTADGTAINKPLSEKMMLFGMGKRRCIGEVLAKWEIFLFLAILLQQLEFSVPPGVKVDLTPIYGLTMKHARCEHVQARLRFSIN

The assay concerns the target Cytochrome P450 1A2 (Homo sapiens) (UniProt P05177). The experiment in a line: Cytochrome panel assay with activity outcomes. Conditions: recombinant CYP, pro-luciferin dealkylation, luminescence, p450-cyp1a2; series mostly up to 57.1 µM.
The term AC50 denotes the concentration giving half of the maximal activity seen. As for `CN(C)c1ccc(NC(=O)c2cccc(N3C(=O)C4C5C=CC(C5)C4C3=O)c2)cc1` (stereo not drawn), the AC50 is 2 µM (active).
Still for that read-out and setting: next, `COC(=O)[C@@H](NC(=O)Nc1ccc(C(C)=O)cc1)C(C)C`: “inactive”.
Consider `CNc1ncc(C(=O)c2ccccc2)s1`, for which the AC50 is 4.47 µM (active).
On the same count and under the same terms, next, `Cc1ccc(S(=O)(=O)N2CCC(C(=O)NCc3cccnc3)CC2)cc1`: “inactive”.
The same measure, in the same setting: next, `O=C(Nc1cc(Sc2ccccn2)cc([N+](=O)[O-])c1)c1ccc(Cl)cc1`: 2.51 µM (active).
Regarding `c1ccc(-c2ccc3c(c2)c2c4n3CCN=C4CCC2)cc1`, the AC50 was 2.82 µM (active).
In the case of `O=C(Nc1cccc(C(F)(F)F)c1)c1n[nH]c(Cn2cncn2)n1`, the AC50 is 0.126 µM (active).
In the case of `CCCNC(=O)OC[C@@H]1O[C@H](c2ccccc2)C=C[C@@H]1Oc1ccc(OC)cc1`, the activity, negative = inhibition is -7.29% [at 11.4 µM].
For `CC(/C=N/NC(=O)Cc1cccs1)=C\c1ccco1`, the concentration at half-maximal activity (AC50) is 11.2 µM (active).
On the same count and under the same terms, next, `O=C1c2ccc3c4c(ccc(c24)C(=O)N1c1ccc2ccccc2c1)CC3`: 0.794 µM (active).
On the same count and under the same terms, next, `Cc1nc2c(C(=O)N3CCOCC3)cnn2c(C)c1Cc1ccc(Cl)cc1`: 15.8 µM (active).
For `COc1cccc(/C=N/Nc2nc(N3CCCC3)nc(N3CCCC3)n2)c1O`, the AC50 is 2.51 µM (active).
As for `CC(=O)OC[C@@H]1O[C@@H](O/N=C2/C[C@@H](O)[C@@H](O)[C@@H]3[C@@H]4C(=O)N(C(C)(C)C)C(=O)[C@H]4CC[C@@H]23)[C@H](OC(C)=O)[C@H](OC(C)=O)[C@@H]1OC(C)=O`, the activity, negative = inhibition is -1.47% [at 11.4 µM].
For the compound `COc1cccc(-c2cc(=O)c3ccccc3o2)c1N`, the AC50 is 0.2 µM (active).
As to `COc1cccc(/C=N/NC(=O)C(=O)NCc2cccnc2)c1`, the AC50 result is “inactive”.
On the same count and under the same terms, next, `Cn1c(=S)c2[nH]c(SCCCc3ccccc3)nc2n(C)c1=O`: 3.16 µM (active); `O=C(c1ccco1)N1CCC2(CCCN(Cc3ccccc3)C2)CC1`: “inactive”.
In the case of `Cc1ccccc1NC1=NC(=S)N(c2ccccc2)C12CCOC(C)(C)C2` (stereo not drawn), the AC50 entry was “inactive”.
The same measure, in the same setting: the value for `CC(=O)Nc1ccc(S(=O)(=O)NC2(C(F)(F)F)NC(=O)N(c3ccc(Cl)cc3)C2=O)cc1` (stereo not drawn) was “inactive”; that for `CCCN(C(=O)Cc1nc(N)n[nH]1)C1(C(=O)Nc2ccccc2C)CCCCC1` was “inactive”.
Same read-out and setting: next, `CCOC(=O)Nc1ccc(C(=O)Oc2ccccc2)c(O)c1`: 3.16 µM (active); `O=C(CN1CCc2ccccc21)NC(=O)NCc1ccco1`: 6.31 µM (active).
The same measure, in the same setting: next, `CCCCN1C2=NCCCN2c2ccccc21`: 25.1 µM (active); `NCCS(=O)O`: “inactive”.
For `Cc1noc(C)c1-c1ccc2ncnc(N(C)Cc3ccco3)c2c1`, the AC50 is 2.51 µM (active).
The same measure, in the same setting: next, `CCS(=O)(=O)N(C)[C@@H]1c2cc(C#N)ccc2OC(C)(C)[C@H]1O`: “inactive”.
`O=C(NN1C(=O)c2ccccc2C1=O)C1CCCCC1`: the AC50 result was “inactive”.
With `O=[N+]([O-])c1ccc(N2CCN(Cc3ccccc3)CC2)c(S(=O)(=O)N2CCOCC2)c1`, the AC50 entry is “inactive”.
Same read-out and setting: next, `COC(=O)N1CCC2(CC1)CCN(c1ncccn1)CC2`: “inactive”.
In the case of `O=C1C=C(Nc2nc(C(=O)O)cc(=O)[nH]2)c2ccccc2C1=O`, the activity, negative = inhibition was -15.8% [at 2.29 µM].
For the compound `Nc1cc(Cl)ccc1Oc1ccc(Cl)cc1`, the AC50 was 0.398 µM (active).
The same measure, in the same setting: next, `COCC(=O)N1CCC2(CCN(Cc3ccncc3)CC2)CC1`: 10 µM (active); `COc1cc(O)oc1C=Nc1ccc(C(F)(F)F)cc1`: 0.501 µM (active); `CCCCn1nnnc1SCC(=O)N1CCCC1`: “inactive”.
Still for that read-out and setting: the value for `CC(=O)N1CCC2(CC1)CN(Cc1ccccc1)C2` was “inactive”.
Same read-out and setting: next, `CCn1nc(C(=O)Nc2ccccc2C)c(Cl)c1Cl`: 1.26 µM (active).
For `Cc1ccc(C(C(=O)NC2CCCCC2)N(CC2CCCO2)C(=O)CNC(=O)c2cccs2)cc1` (stereo not drawn), the AC50 result was “inactive”.
For `O=c1cc(CSc2nnc(-c3cccnc3)n2-c2ccccc2F)nc2sccn12`, the AC50 result is “inactive”.
Same read-out and setting: the value for `CNC(=O)Oc1ccc2c(c1)[C@@]1(C)CCN(C)[C@@H]1N2C` was “inactive”; that for `CCOC(=O)C(Sc1ncnc2c1sc1nc(N3CCOCC3)c3c(c12)CCCC3)c1ccccc1` (stereo not drawn) was “inactive”; that for `COc1ccc2[nH]cc(CCNc3nc(-c4cccnc4)nc4ccccc34)c2c1` was 0.501 µM (active).
Consider `c1ccc2cc(NCNc3ccc4ccccc4c3)ccc2c1`, for which the AC50 was 0.631 µM (active).
The same measure, in the same setting: next, `COc1ccc(NC(=O)c2ncn[nH]2)cc1`: 11.2 µM (active).
Consider `CCc1cc2c(nc1CC)CCN(CC/C(C)=N/OC[C@@H](O)[C@@H]1O[C@@H]3OC(C)(C)O[C@@H]3[C@H]1O)C2`, for which the activity, negative = inhibition was -14.1% [at 11.4 µM].
Regarding `COc1cc2c(c(O)c1OC)C(=O)C(OC)CCC2` (stereo not drawn), the AC50 is 12.6 µM (active).
For `CCS(=O)(=O)Nc1ccc(C2=NN(C(=O)c3ccco3)C(c3ccc(C)cc3)C2)cc1` (stereo not drawn), the AC50 entry was “inactive”.
On to `c1ccc(-c2cccc(N3CCC4(CCNCC4)CC3)c2)cc1`, for which the AC50 was 15.8 µM (active).
Turning to `COCC(=O)N1CCC2(CC1)CN(Cc1ccc(C#N)cc1)C2`, the AC50 result is “inactive”.
`CC(C)CO/N=C1/C[C@@H](O)[C@@H](O)[C@@H]2[C@@H]3C(=O)N([C@@H](C)c4ccccc4)C(=O)[C@H]3CC[C@@H]12`: the activity, negative = inhibition was -9.02% [at 11.4 µM].
`COc1cc2nc3c(c([Si](C)(C)C(C)(C)C)c2cc1OC)Cn1c-3cccc1=O`: the AC50 was 5.01 µM (active).
For the compound `C/C(Cl)=C/CSc1nnc2n(N)c(=O)c3ccccc3n12`, the AC50 is 11.2 µM (active).
Take `COc1ccccc1CN1CC[C@@]2(CCCN(S(C)(=O)=O)C2)C1`: the AC50 result is “inactive”.
With `CO[C@H]1COC(=O)[C@@H](C)COC(=O)[C@@H](Cc2ccccc2)NC(=O)C/C=C\[C@H]1C`, the activity, negative = inhibition was 4.52% [at 11.4 µM].
`C=CC1=C[C@@H](O)C2OC2C12OCCCO2` (stereo partly drawn): the activity, negative = inhibition was -8.77% [at 11.4 µM].
On to `N#Cc1nc(-c2ccc(OCc3ccccc3)cc2)oc1NCCN1CCOCC1`, for which the AC50 entry is “inactive”.
Turning to `CC(C)c1ccc(/C=C2\C=C(c3ccc4ccccc4c3)OC2=O)cc1`, the activity, negative = inhibition is -24.7% [at 2.29 µM].
As for `O=C(NCCN1CCN(Cc2ccccc2)CC1)C1CC(=O)N(C2CCCC2)C1` (stereo not drawn), the AC50 entry was “inactive”.
Same read-out and setting: the value for `CN(C)Cc1ccccc1-c1nccc(NCc2cccs2)n1` was 0.794 µM (active).
On the same count and under the same terms, next, `C[N+](C)(C)CC(=O)O`: “inactive”.
Same read-out and setting: next, `Cc1ccc(Cc2cnc(NC(=O)c3cccs3)s2)cc1`: 1.41 µM (active).
As to `CSc1ccc(NC(=O)NCCCN2CCN(c3ccccc3F)CC2)cc1`, the AC50 is 2.51 µM (active).
Still for that read-out and setting: next, `Cc1sc2ccccc2[n+]1CCC(C)S(=O)(=O)[O-]` (stereo not drawn): “inactive”.
As for `COc1ccc(C(=O)Nc2nc3c(s2)Cc2cc(OC)ccc2-3)cc1`, the AC50 is 4.47 µM (active).
For `O=C1OCC(c2ccccc2)=C1c1ccc(S(=O)(=O)N2CCOCC2)s1`, the AC50 is 25.1 µM (active).
Same read-out and setting: the value for `O=C(CSc1ccc(Cl)cc1)Nc1cccc(NC(=O)c2ccco2)c1` was 2 µM (active).
On to `CC[C@H](C)[C@@H]1O[C@]2(CC[C@@H]1C)C[C@H]1C[C@H](CC=C(C)[C@@H](O[C@H]3C[C@H](OC)[C@H](O[C@H]4C[C@H](OC)[C@H](O)[C@H](C)O4)[C@H](C)O3)[C@@H](C)C=CC=C3CO[C@@H]4[C@@H](O)C(C)=C[C@H](C(=O)O1)[C@@]34O)O2`, for which the AC50 result was “inactive”.
Still for that read-out and setting: next, `CCN(CC)CCOc1ccc(/C(=C(\Cl)c2ccccc2)c2ccccc2)cc1`: 12.6 µM (active); `c1cc(CSSCc2ccncc2)ccn1`: 2 µM (active).
On the same count and under the same terms, next, `CC1CN(C2CCN(C(=O)c3cccc(Cl)c3)CC2)CC(C)O1` (stereo not drawn): “inactive”; `CCCOc1ccc(Cn2c(C)nc([N+](=O)[O-])c2SCC(O)COC)cc1[N+](=O)[O-]` (stereo not drawn): “inactive”.
As for `O=C(O)C12CC3(C(=O)O)CC(C(=O)O)(CC(C(=O)O)(C1)C3=O)C2=O`, the activity, negative = inhibition was -4.32% [at 2.29 µM].
Consider `CC(C)=CCC1=C(OCC(=O)O)C(=O)c2ccccc2C1=O`, for which the AC50 is 0.501 µM (active).
The same measure, in the same setting: the value for `Clc1ccccc1NN(Cc1ccncc1)c1ccccc1Cl` was 5.01 µM (active); that for `Cc1cccc(N2CCN(c3ccc(NC(=O)/C=C(/C(=O)O)c4ccccc4)cc3)CC2)c1` was “inactive”; that for `Fc1cccc(C2NC(=S)NC3=C2N2CCC3CC2)c1` (stereo not drawn) was “inactive”.
On the same count and under the same terms, next, `Cc1cc(OC(=O)c2ccc(Cl)cc2)cc(=O)n1C`: 25.1 µM (active); `NC[C@@H]1O[C@H](O[C@@H]2[C@H](O[C@@H]3O[C@H](CO)[C@@H](COC[C@H]4O[C@@H](CN)[C@@H](O)[C@@H](O)[C@@H]4N)[C@@H]3O)[C@@H](O)[C@@H](N)C[C@H]2N)[C@@H](N)[C@H](O)[C@@H]1O`: “inactive”; `OC(CNCc1ccc(F)cc1)(c1ccc(F)cc1)c1ccc(F)cc1`: “inactive”.
`CNC(=O)c1c(I)c(C(=O)NCC(=O)Nc2c(I)c(C(=O)O)c(I)c(C(=O)NCCO)c2I)c(I)c(N(C)C(C)=O)c1I`: the AC50 entry was “inactive”.
Consider `COc1ccc(C[C@@](C)(N)C(=O)O)cc1OC`, for which the activity, negative = inhibition is -5.47% [at 25.6 µM].
With `CCc1cc2c(nc1CC)CCN(CC/C(C)=N/O[C@@H](C)c1cc(-c3c(C)cc(C)cc3C)no1)C2`, the activity, negative = inhibition was -8.6% [at 11.4 µM].
As to `CCNc1ncc2nc(-c3ccc(Cl)cc3)c(=O)n(C3CC3)c2n1`, the AC50 was 0.501 µM (active).
Take `Cc1ccc2nc(NC(=O)COC(=O)CSc3nc(C)cc(C)n3)sc2c1`: the AC50 was 0.891 µM (active).
Turning to `O=C(Cc1ccccc1)Nc1nc(=O)c2ccccc2s1`, the AC50 was 2.24 µM (active).
On the same count and under the same terms, next, `CC(C)[C@@H]1NC(=O)[C@H](CCCCN)NC(=O)[C@H](Cc2c[nH]c3ccccc23)NC(=O)[C@H](Cc2ccc(O)cc2)NC(=O)[C@H](C)N(C)C(=O)[C@H](Cc2ccccc2)NC1=O`: “inactive”.
In the case of `Oc1c([C@H](Nc2ccccn2)c2ccccc2)ccc2cccnc12`, the activity, negative = inhibition is -21.9% [at 2.29 µM].
In the case of `O=C(O)COC(=O)Cc1ccccc1Nc1c(Cl)cccc1Cl`, the activity, negative = inhibition was 3.13% [at 25.6 µM].
Take `Cc1ccc(C(=O)N/N=C/c2sc(=O)n(Cc3cccc(C(=O)O)c3)c2Cl)cc1`: the AC50 result is “inactive”.
Still for that read-out and setting: the value for `CC(=O)c1cc2ccccc2oc1=O` was 0.2 µM (active); that for `COc1ccccc1NC(=O)CN1CCN(c2ccccc2F)CC1` was 25.1 µM (active); that for `O=C(Cc1ccc(Cl)cc1)Nc1cccc(-c2nnc(-c3ccco3)o2)c1` was “inactive”.
`COc1cc(C2SCCCCCCCCCCSC(c3ccc(O)c(OC)c3)SCCCCCCCCCCS2)ccc1O` (stereo not drawn): the activity, negative = inhibition was -6.91% [at 2.29 µM].
With `O=C(O)CC1(C(=O)O)CCCCC1`, the activity, negative = inhibition was 5.1% [at 2.29 µM].
